{"source": "PubChem BioAssay AID1347417", "about": "(National Center for Advancing Translational Sciences (NCATS), 2020)", "note": "In all, about 120,000 compounds went through this assay and about 5,300 (4.4%) were called active. Inconclusive results (about 22%) are left out. Shown is part of a subset that was picked to be rich in actives. Unmarked numbers belong to inactive results. Calls come from the whole dose curve; as a rule, active = well fitted inhibition curve with a large enough effect; inconclusive = small, poorly fitted or top-dose-only effect; inactive = no such curve, though single readings can be large or run the other way. Potency is the fitted concentration of half-maximal effect."}
{"assay": "qHTS Primary assay for Inhibitors of Plasmodium falciparum Dd2 growth in vitro; note: nearly all actives have a fitted effect of over 65% in size;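 for activity, negative = inhibition: plate controls were DMSO vehicle for no effect and reference drug for full effect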", "settings": "P. falciparum Dd2 growth, SYBR Green, 72 h; series mostly up to 28.9 µM; activity, negative = inhibition: at the top concentration", "summary_of_the_method": "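Infected erythrocytes (Dd2, 0.3% parasitemia, 2.5% hematocrit final) are added to compound in RPMI-1640/Albumax II medium, grown 72 h at 37C in low oxygen, then lysed with saponin/Triton-X containing SYBR Green and read by fluorescence.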"}
{"smiles": "CC(C)c1nnsc1CN1CCn2nc(CCC(=O)N3CCCC3)cc2C1", "activity, negative = inhibition": "-17%"}
{"smiles": "CC(C)CCN1CCC(N2CCN(C(=O)C3CCC3)CC2)C1=O", "note": "(stereo not drawn)", "activity, negative = inhibition": "-6.67%"}
{"smiles": "COc1ccc(C2CC(=O)N(Cc3ccccc3C)c3c2c(C)nn3-c2nc(C)cc(C)n2)c(OC)c1", "note": "(stereo not drawn)", "Potency": "10 µM (active)"}
{"smiles": "Cn1nnnc1SCCNCc1ccc(Cl)c(Cl)c1", "activity, negative = inhibition": "-4.54%"}
{"smiles": "CCc1ccccc1NC(=O)c1cnn(-c2ccc(F)cc2)c1C1CCNCC1", "activity, negative = inhibition": "-14%"}
{"smiles": "CN(C)C[C@@H]1CN(Cc2ccccn2)C[C@H]1NC(=O)c1cc(Cl)ccc1F", "activity, negative = inhibition": "-5.45%"}
{"smiles": "N#Cc1ccc(CN2CCC3(Cc4ccccc4NC3=O)C2)cc1", "note": "(stereo not drawn)", "activity, negative = inhibition": "-4.96% [at 44.1 µM]"}
{"smiles": "CC(C)CN1CCN(C2CCOC3(CCN(S(=O)(=O)c4cccs4)CC3)C2)CC1", "note": "(stereo not drawn)", "activity, negative = inhibition": "-11.2%"}
{"smiles": "CCOc1ccc(-c2cc(C)n3nc(C(=O)Nc4ccc(C)c(C)c4)cc3n2)cc1", "activity, negative = inhibition": "-17.2%"}
{"smiles": "CN1C(=O)[C@@H]2C[C@@H](O)CN2C2(CN(Cc3cnc4ccccc4c3)C2)C1=O", "activity, negative = inhibition": "-5.31% [at 44.1 µM]"}
{"smiles": "COC(=O)CNC(=O)N1CCOC(c2ccc(Cl)c(Cl)c2)C1", "note": "(stereo not drawn)", "activity, negative = inhibition": "-7.83%"}
{"smiles": "OCc1ccc(-c2cc(-c3cccnc3)c3cncn3c2)cc1", "activity, negative = inhibition": "-25% [at 44.1 µM]"}
{"smiles": "N#Cc1ccc(CC(=O)N2CC(CNc3cccnc3)C3(C2)CN(c2ccccc2)C3)cc1", "note": "(stereo not drawn)", "activity, negative = inhibition": "-11.1% [at 44.1 µM]"}
{"smiles": "CN[C@@H](CC(C)C)C(=O)N[C@@H]1C=C(C(=O)N[C@@H](Cc2ccc(O)cc2)C(N)=O)C[C@@H](O)[C@@H]1O", "activity, negative = inhibition": "0.132%"}
{"smiles": "COCCNc1ncccc1-c1noc([C@@H]2CCCN2Cc2ccc3c(c2)OCO3)n1", "activity, negative = inhibition": "-24% [at 44.1 µM]"}
{"smiles": "OC1(CN2CCC(CCn3cccn3)CC2)CNCCOC1", "note": "(stereo not drawn)", "activity, negative = inhibition": "-13.6%"}
{"smiles": "CCN(CC)CCNC(=O)CN1N=C(c2ccc(OC)cc2)CCC1=O", "activity, negative = inhibition": "11%"}
{"smiles": "O=C(CSc1nccn1C1CCCC1)Nc1cc(C(F)(F)F)ccc1Cl", "Potency": "11.2 µM (active)"}
{"smiles": "N#Cc1ccc(C(=O)Nc2ccc3n(c2=O)C[C@H]2C[C@@H]3CN(C(=O)NC3CCCCC3)C2)cc1", "activity, negative = inhibition": "-19.6%"}
{"smiles": "CC1=C[C@@H](CC#N)[C@H](C(C)C)C[C@H]1CC(=O)N1CCN(C)CC1", "activity, negative = inhibition": "-5.72% [at 44.1 µM]"}
{"smiles": "COCc1nncn1C1CCN(C(=O)c2ccccc2F)CC1", "activity, negative = inhibition": "-7.03%"}
{"smiles": "O=C(NC1CCN(Cc2ccccc2)CC1)c1ccc(Cn2c(=O)c3ccccc3n(Cc3cccc(F)c3)c2=O)cc1", "Potency": "7.94 µM (active)"}
{"smiles": "O=C1CO[C@H]2CN(C3CCC3)C[C@H]2N1Cc1ccc(OC(F)(F)F)cc1", "Potency": "10 µM (active)"}
{"smiles": "CC(C)c1cc(C(=O)NCc2cccnc2Oc2ccc(F)cc2F)on1", "outcome": "inactive"}
{"smiles": "COc1ccc(-c2nc(C(C)C)nc3c2CCN(C(=O)Cc2ccccn2)CC3)cc1", "activity, negative = inhibition": "-16.1%"}
{"smiles": "Cc1ccc(CN2CCc3nc(N4CCN(C)CC4)ncc3C2)cc1", "outcome": "inactive"}
{"smiles": "COc1ccc(CN2C(=O)CO[C@H]3CN(Cc4cccnc4)C[C@H]32)cc1", "activity, negative = inhibition": "-27.4% [at 44.1 µM]"}
{"smiles": "CC(C)c1noc(-c2cn(C3CCN(C(=O)COc4ccc(F)cc4)CC3)nn2)n1", "Potency": "10 µM (active)"}
